# Laboratory results published in PubChem BioAssay AID1224861 (National Center for Advancing Translational Sciences (NCATS), 2016).
# Records with an inconclusive call do not appear. Entries that show only a call come without a potency. The source made the active and inactive calls. Calls come from the whole dose curve; as a rule, active = well fitted cell-killing curve with a large enough effect; inconclusive = small, poorly fitted or top-dose-only effect, or effect the other way; inactive = flat fitted curve, though single readings scatter.
# Assay: Compound cytotoxicity measured by an ATP content assay as a counter-screen for lead compounds in human astrocytes
# Details: human astrocytes viability, ATP luminescence; series mostly up to 46.1 µM
# In short: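 Human astrocytes seeded 16–20 h beforehand at 37 C, 5% CO2, then exposed to compounds for set times (e.g. 6, 24 or 72 h). ATP content reagent added 1:1, 10 min room temperature; luminescence converted to percent inhibition of viability.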
row,Compound,Potency
1,COc1ccc2nc(NC(=O)Nc3ccccc3)sc2c1,19.5 µM (active)
2,N[C@H](CSC(c1ccccc1)(c1ccccc1)c1ccccc1)C(=O)O,inactive
3,Cc1cc(O)c2c(c1)C(=O)c1cc(O)cc(O)c1C2=O,inactive
4,CCOCCOC(=O)/C=C/c1ccc(OC)cc1,inactive
5,Cc1ccc(O)c(N=Nc2ccccc2)n1,4.35 µM (active)
6,CC(O)=C(C#N)C(=O)Nc1ccc(C(F)(F)F)cc1,6.9 µM (active)
7,NC(=O)c1cccc2[nH]c(-c3ccc([C@H]4CCCN4)cc3F)nc12,5.48 µM (active)
8,Cc1cc(O)c2ccccc2c1O,8.69 µM (active)
9,C[C@@H]1CCN(C(=O)CC#N)C[C@H]1N(C)c1ncnc2[nH]ccc12,inactive
10,Oc1cc(O)cc(/C=C/c2ccc(O)c(O)c2)c1,8.69 µM (active)
11,CCCCCCCC/C=C/C(=O)O,inactive
12,c1ccc(CCNc2nc(-c3ccccc3)cs2)cc1,inactive
13,CS(=O)(=O)c1ccc(-c2cn3ccccc3n2)cc1,8.69 µM (active)
14,O[C@@H](COc1cccc2ncccc12)CN1CCN(C2c3ccccc3[C@@H]3[C@H](c4ccccc42)C3(F)F)CC1 (some centres not stated),inactive
15,Cc1cccc(/C=C/c2ccccc2)n1,inactive
16,CC(C(=O)O)c1ccc(C(=O)c2ccccc2)s1 (configuration not stated),inactive
17,CCC(C(=O)O)c1ccc(N2Cc3ccccc3C2=O)cc1 (configuration not stated),inactive
18,C[C@@H](N)c1ccc(C(=O)Nc2ccnc3[nH]ccc23)cc1,inactive
19,O=C(O)CCC(=O)c1ccc(-c2ccccc2)cc1,inactive

row,Compound,Potency
1,CN1CCN(c2cc3c(nn2)Oc2ccccc2N3C)CC1,inactive
2,COc1ccc(CC2=NN3C([C@@H](CCc4ccccc4)[C@@H](C)O)=NC(C)C3C(=O)N2)cc1OC (some centres not stated),inactive
3,Nc1cc(C(F)(F)F)ccc1S,inactive
4,COc1ccc(-c2cc(=S)ss2)cc1,inactive
5,OCc1ccc(-c2ccc(-c3ccc(CO)s3)o2)s1,21.8 µM (active)
6,Cc1csc(NC(=O)c2sc3nc4c(c(C(F)(F)F)c3c2N)CCC4)n1,3.46 µM (active)
7,COc1ccc(-c2cc(=O)c3c(O)cc(O)cc3o2)cc1O,inactive
8,CC(=NNC(=S)N1CCC1)c1ccccn1,17.3 µM (active)
9,O=C1c2ccccc2-[n+]2ccc3c([nH]c4ccccc43)c21,4.35 µM (active)
10,NC(N)=NN=C(/C=C/c1ccc([N+](=O)[O-])o1)/C=C/c1ccc([N+](=O)[O-])o1,3.46 µM (active)
11,C=CCCCCCCCCC(=O)O,inactive
12,COc1cc(NC(C)CCCN)c2ncccc2c1 (configuration not stated),inactive
13,CNC1[C@H](O)C(O[C@@H]2C(O)C(O[C@H]3O[C@H]([C@@H](C)NC)CC[C@H]3N)[C@@H](N)C[C@H]2N)OC[C@]1(C)O (some centres not stated),inactive
14,CCN1CCC(n2cc(CNc3cc(Cl)c4ncc(C#N)c(Nc5ccc(F)c(Cl)c5)c4c3)nn2)CC1,inactive
15,COc1cc2nc(N3CCN(C(=O)C4CCCO4)CC3)nc(N)c2cc1OC (configuration not stated),inactive
16,CC[C@@]1(O)C[C@H](O[C@H]2C[C@H](N(C)C)[C@H](O[C@H]3C[C@H](O)[C@H](O[C@H]4CCC(=O)[C@H](C)O4)[C@H](C)O3)[C@H](C)O2)c2c(cc3c(c2O)C(=O)c2c(O)cccc2C3=O)[C@@H]1C(=O)OC,inactive
17,O=C1NC(=O)C(=Cc2ccc(-c3ccc(F)cc3)o2)S1,inactive
18,Nc1ccc(O)c(C(=O)O)c1,inactive
